This is a sample that favours compounds with a hit; in the whole collection about 17% have one here.
TGFb inhibitor – inhibitors of TGF-b signaling. HepG2 CAGA-GFP TGF-b/SMAD3 reporter, GFP fluorescence, 18 h; TGF-beta stimulated, 500 pg/mL final. Potency, µM (doses to about 46.1 µM), inactives show top-dose activity, negative = inhibition, actives largely listed as inhibitors. AID 588855. actives 1.2% (n = 410,000); further: on the % scale 0 is the no-effect control and ±100 the full control effect; nearly all actives have a fitted effect of over 65% in size
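Inhibition was scored as loss of TGF-beta-induced (500 pg/mL final, 18 hours, 37 degrees C) GFP in HEPG2 cells carrying a CAGA-GFP reporter, in DMEM with 1% FBS. Well GFP was summed per cell; Activity was normalised to unstimulated and stimulated DMSO wells, then concentration-response fitting.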
HepG2 viability – HepG2 cytotoxicity, counter-screen for TGF-b inhibitors. Potency, µM (series often up to 46.1 µM), for the others: at the highest dose activity change, negative = cytotoxicity, hits mostly cytotoxic. AID 588856. HepG2 CAGA-GFP viability, ATP luminescence, 18 h. actives 0.76% (n = 410,000)
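CellTiter-Glo luminescence gave cytotoxicity after 18 hours at 37 degrees C. The cells were HepG2 CAGA-GFP in 1% FBS DMEM, stimulated with 500 pg/mL TGF-beta after compound addition. %Activity was normalised to no-cell wells (complete cell-killing) and DMSO (no toxicity), and curves were fitted and classified.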
TDP1 cell CPT – growth inhibition of DT40 Tdp1-/-;hTDP1 cells with camptothecin (screen for TDP1 inhibitors); chicken DT40 Tdp1-/-;hTDP1 cells + 20 nM CPT, ATP luminescence, 48 h; Potency, µM (titrated, usually from 46.2 µM), for inactives: top-dose activity change, negative = growth inhibition, usual class: inhibitors; actives 12% (n = 420,000); AID 686979; further: on the % scale 0 is the no-effect control and ±100 the full control effect; nearly all actives have a fitted effect of over 55% in size
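Chicken DT40 Tdp1-/- cells complemented with human TDP1, 400 cells/well, exposed to compounds plus 20 nM camptothecin for at least 48 h at 37 C; viability read as ATP content by CellTiter-Glo luminescence.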
ATXN2 expr inh – inhibitors of ATXN2 expression; Potency, µM (series often up to 57 µM), inactives show top-dose activity change, negative = inhibition, most hits filed as inhibitors; actives 0.72% (n = 360,000); AID 1745845; HEK-293 ATXN2-luciferase reporter, luminescence, 24 h; further: on the % scale 0 is the no-effect control and ±100 the full control effect; nearly all actives have a fitted effect of over 55% in size
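ATXN2-luciferase reporter cells (luciferase flanked by upstream and downstream ATXN2 gene portions) were treated 24 h at 37 °C with compounds at up to 57 uM. SteadyGlo luminescence gave expression; GF-AFC fluorescence gave viability.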
S2 tox – cell viability loss in ATXN counter-screen; actives 0.49% (n = 400,000); Potency, µM (titrated, usually from 56.7 µM), actives largely listed as cytotoxic; S2 cells (HEK-293 line with an ATXN2-luciferase reporter) viability, CellTiter-Fluor protease fluorescence, 24 h; further: nearly all actives have a fitted effect of over 40% in size
TDP1 cell noCPT – qHTS for Inhibitors of human tyrosyl-DNA phosphodiesterase 1 (TDP1): qHTS in cells in absence of CPT. DT40 Tdp1-/- hTDP1 cells, no CPT, ATP luminescence, 48 h. Potency, µM (highest dose often 46.2 µM), without a hit: at the highest dose activity change, negative = growth inhibition, usual class: inhibitors. actives 15% (n = 420,000). AID 686978, 2013; further: on the % scale 0 is the no-effect control and ±100 the full control effect; nearly all actives have a fitted effect of over 55% in size
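Luminescent ATP content (CellTiter-Glo) served as the growth readout. Knockout chicken DT40 cells expressing human TDP1 were exposed to compounds without camptothecin for a minimum 48 hr at 37 °C.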
* hit, by the source's call; i = inactive; ? = inconclusive; / = no result given; [ ] = dose if it differs, or a comment. The call rests on the fitted dose curve; in most records, active means well fitted curve in the direction sought with a large enough effect; inconclusive means small, poorly fitted or top-dose-only effect, or another doubt; inactive means no such curve, though single readings can be large; an effect the other way counts as inactive or inconclusive. Potency means the concentration at half of the fitted maximal effect.

SMILES	TGFb inhibitor	HepG2 viability	TDP1 cell CPT	ATXN2 expr inh	S2 tox	TDP1 cell noCPT
Cc1ccc(NC(=O)c2c(C)oc3ccc(O)c(CN4CCN(Cc5ccccc5)CC4)c23)cc1	?	-47%	21µM*	-17%	?	-86%
O=C(c1ccccc1-c1nc(-c2ccc(F)cc2)no1)N1CCCC1	9%	-14%	?	-8%	i	23µM*
CC(C)(C)c1ccccc1OCCCCCn1ccnc1	?	-37%	?	-33%	i	?
Cc1c([C@H]2[C@@H](CC#N)C2(C)C)c2ccccc2n1C	-23%	-14%	-32%	0%	i	-9%
O=C(NCCC(=O)N1CCCC1)c1ccccc1Cl	-4%	-33%	9%	32%	i	18%
CCC(Sc1nnc(-c2ccc(C)c(Cl)c2)n1CC)C(=O)Nc1nccs1 (centres undefined)	-14%	-42%	18µM*	-22%	i	15µM*
CCOC(=O)C(Cc1ccnnc1)=NO	8%	5%	-30%	-25%	i	?
CC1C(=O)Nc2ccc(S(=O)(=O)N3CCN(c4cccc(C(F)(F)F)c4)CC3)cc2NC1=O (centres undefined)	-21%	-2%	26µM*	-33%	i	-69%
Cc1ccc(S(=O)(=O)N2CCC(=O)N(C(COCc3cccc(C(F)(F)F)c3)C(C)C)CC2)cc1 (centres undefined)	?	-22%	16µM*	?	?	21µM*
CN(C(=O)c1c2c(nc3ccccc13)C(=O)N(C1CCCCC1)C2)c1ccc(F)cc1	29%	-1%	-12%	/	/	-6%
CC(C)(C)OC(=O)N1CCN(c2nc(-c3cccs3)nc3ccccc23)CC1	/	/	13µM*	/	/	8.9µM*
CC(NCC(O)COC1CCC(C(C)(C)C)CC1)c1ccccc1 (centres undefined)	?	-137%	?	/	/	21µM*
O=C(Nc1ccc2ccccc2c1)c1nc(S(=O)(=O)Cc2ccccc2F)ncc1Cl	?	-62%	0.71µM*	/	/	1.3µM*
O=C(c1ccc(F)cc1)N1CCN=C1c1ccccc1	-18%	1%	-4%	-12%	i	-24%
CCOc1ccc(-n2c(=O)c3ccccc3c3ccccc3c2=O)cc1	?	33%	3%	-21%	i	3%
COCCN1C(=O)Cc2c1nc(N)c1c(N)nc(N3CCN(c4ccc(F)cc4)CC3)c(C#N)c21	17%	6%	8.2µM*	19%	i	2.1µM*
COc1ccc(OC)c(N/C=C/C(=O)c2ccccc2)c1	-19%	-46%	-2%	-81%	i	-39%
COc1ccc(CNCCSc2nnnn2-c2ccccc2)cc1	-3%	-21%	?	2%	i	?
CCOC(=O)C1=C(C)N(c2ccc(OC)cc2)C(=O)/C1=C\c1ccc(O)c(OCC)c1	?	-56%	23µM*	/	i	?
COc1ccc(N2CCN(C(=O)COC(=O)Cc3c(F)cccc3Cl)CC2)cc1	0%	-24%	?	-8%	i	-10%
O=S(=O)(c1ccccc1)N1CCN(c2cccc(Cl)c2)CC1	11%	-7%	-6%	1%	i	-17%
CN(C)c1nc2c(N)ncnc2n1[C@H]1O[C@@H](CO)[C@H](O)[C@@H]1O	-6%	7%	10%	0%	i	-14%
CC(=O)c1ccc(N2CCN(C(=O)c3cc4c(s3)-c3ccccc3OC4)CC2)cc1	13%	2%	/	1%	i	/
CCOc1ccc(-n2cc(-c3ccccc3)c3c(NCCc4ccccc4)ncnc32)cc1	-12%	-35%	?	/	/	23µM*
CC1(C(=O)NCCc2ccccc2)Cc2c(-c3ccc(C(N)=O)cc3)ccnc2O1 (centres undefined)	11%	-47%	16µM*	3%	i	?
SMILES	TGFb inhibitor	HepG2 viability	TDP1 cell CPT	ATXN2 expr inh	S2 tox	TDP1 cell noCPT
COC(=O)Cn1c(CN2CCc3ccccc3C2)nc2c1c(=O)n(C)c(=O)n2C	-8%	-1%	13µM*	3%	i	21µM*
NS(=O)(=O)Nc1c(Br)cc(Br)c2cccnc12	-2%	8%	/	/	/	/
CCC1CN(C(=O)N2CCC(C(=O)N3CCN(c4cc(C)ccc4C)CC3)CC2)c2ccccc2O1 (centres undefined)	10µM*	-73%	16µM*	/	/	15µM*
COc1ccccc1NC(=O)Nc1ccc2c(c1)nnn2C	17%	13%	-20%	37%	i	-20%
COc1ccc(C2=C(SC)CC2=NC(C)(C)C)cc1	13%	14%	-2%	5%	i	?
CCOC(=O)N1CCC(N2C(=O)c3ccccc3C2Nc2cc(C(=O)OC)cc(C(=O)OC)c2)CC1 (centres undefined)	-3%	0%	-4%	0%	i	?
CCN(CC)c1ccc(-c2nc(-c3ccco3)no2)cc1[N+](=O)[O-]	-15%	-8%	?	30%	i	26µM*
OC[C@@H]1CN(Cc2ccco2)C[C@H](n2cnc3c(NC4CC4)ncnc32)O1	1%	8%	5%	17%	i	-26%
CCOc1ccccc1NC(=O)Cn1nnc(C(=O)NCc2ccc3c(c2)OCO3)c1N	0%	3%	4.1µM*	/	?	2.6µM*
Cc1cccc(N2CCN(C(=O)CCCn3c(=O)c4cccn4c4cccnc43)CC2)c1C	-8%	0%	?	?	?	18µM*
CCCCOc1ccc(/C=C(\C(=O)O)c2ccc(S(=O)(=O)N3CCCC3)s2)cc1	-11%	-10%	?	3%	i	?
CCOc1ccc(-c2cc(C(=O)Nc3ccc(NC(C)=O)cc3)no2)cc1	-29%	-12%	1%	/	/	-4%
CC(C)=CCc1c(O)c(CC=C(C)C)c2c(c1O)C(=O)CC(c1ccc(O)cc1)O2 (centres undefined)	?	-106%	?	?	?	18µM*
O=C(CCCN1CCN(c2ccccc2)CC1)c1ccc(F)cc1	20%	-2%	?	/	i	?
CCOC(=O)C1CCN(C(=O)CSc2nc(N)cc(=O)[nH]2)CC1	-2%	-63%	3%	3%	i	?
COCCCNC(=O)C1CCCN(c2nn3cc(-c4ccc(C)cc4)nc3s2)C1 (centres undefined)	-2%	-25%	?	/	/	?

Source: PubChem (National Center for Advancing Translational Sciences (NCATS))
